Data published in article PMC11006913.
Numbering of substitutions follows the chain as printed.

Tests used:
Test in all cases: PBM; 200 nM protein, PBS
Conditions in all cases: dsDNA, one strand shown
NKX2-5 [1] = target: NKX2-5 (Homo sapiens, UniProt P52952 125-210, R139K)
NKX2-6 [2] = target: T1, NKX2-6 (Homo sapiens, UniProt A6NCS4 118-204, R150C)
T1 sequence: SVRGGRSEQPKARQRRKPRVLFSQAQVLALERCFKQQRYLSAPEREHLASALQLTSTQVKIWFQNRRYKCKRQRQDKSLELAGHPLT

PROP1 [3] = target: PROP1 (Homo sapiens, UniProt O75360 56-141)
PROP1 (Homo sapiens, UniProt O75360 56-141), sequence (O75360 56-141): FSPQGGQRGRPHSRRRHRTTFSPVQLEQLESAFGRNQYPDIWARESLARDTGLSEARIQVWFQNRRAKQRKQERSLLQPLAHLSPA

PROP1 [4] = target: PROP1 (Homo sapiens, UniProt O75360 56-141, R99H)
PROP1 (Homo sapiens, UniProt O75360 56-141, R99H), sequence (O75360 56-141 R99H): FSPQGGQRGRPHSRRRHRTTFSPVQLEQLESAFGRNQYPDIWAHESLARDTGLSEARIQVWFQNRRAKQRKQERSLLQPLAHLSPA

PROP1 [5] = target: PROP1 (Homo sapiens, UniProt O75360 56-141, F88S)
PROP1 (Homo sapiens, UniProt O75360 56-141, F88S), sequence (O75360 56-141 F88S): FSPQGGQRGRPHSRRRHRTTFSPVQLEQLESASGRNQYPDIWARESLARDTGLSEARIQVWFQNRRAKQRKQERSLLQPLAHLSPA

NKX3-2 [6] = target: NKX3-2 (Homo sapiens, UniProt P78367 192-278, P234S)
NKX3-2 (Homo sapiens, UniProt P78367 192-278, P234S), sequence (P78367 192-278 P234S): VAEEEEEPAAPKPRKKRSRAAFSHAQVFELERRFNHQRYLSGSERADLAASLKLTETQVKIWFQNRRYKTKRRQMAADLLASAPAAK

NKX2-5 [7] = target: NKX2-5 (Homo sapiens, UniProt P52952 125-210)
NKX2-5 (Homo sapiens, UniProt P52952 125-210), sequence (P52952 125-210): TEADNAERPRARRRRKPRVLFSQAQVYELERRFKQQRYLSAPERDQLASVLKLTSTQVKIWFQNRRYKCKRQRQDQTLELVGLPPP

NKX3-2 [8] = target: NKX3-2 (Homo sapiens, UniProt P78367 192-278)
NKX3-2 (Homo sapiens, UniProt P78367 192-278), sequence (P78367 192-278): as the sequence (P78367 192-278 P234S) above, with S43P counted along it

NKX2-6 [9] = target: T2, NKX2-6 (Homo sapiens, UniProt A6NCS4 118-204)
T2 sequence: T1 sequence with C33R

NKX2-6 [10] = target: T3, NKX2-6 (Homo sapiens, UniProt A6NCS4 118-204, F151L)
T3 sequence: T1 sequence with C33R, F34L

ALX1 [11] = target: ALX1 (Homo sapiens, UniProt Q15699 118-204, L144V)
ALX1 (Homo sapiens, UniProt Q15699 118-204, L144V), sequence (Q15699 118-204 L144V): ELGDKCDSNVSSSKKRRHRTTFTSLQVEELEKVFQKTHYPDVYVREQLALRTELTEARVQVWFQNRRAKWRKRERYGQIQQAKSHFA

ALX1 [12] = target: ALX1 (Homo sapiens, UniProt Q15699 118-204, L144R)
ALX1 (Homo sapiens, UniProt Q15699 118-204, L144R), sequence (Q15699 118-204 L144R): as the sequence (Q15699 118-204 L144V) above, with V27R counted along it

ALX1 [13] = target: ALX1 (Homo sapiens, UniProt Q15699 118-204)
ALX1 (Homo sapiens, UniProt Q15699 118-204), sequence (Q15699 118-204): as the sequence (Q15699 118-204 L144V) above, with V27L counted along it

NKX2-5 (Homo sapiens, UniProt P52952 125-210, R139K), sequence (P52952 125-210 R139K): as the sequence (P52952 125-210) above, with R15K counted along it

For GCGCGTCC, the binding signal (NKX2-5 [1]) was 8.83 upbm affinity estimate (log intensity, higher = more binding, comparable within an allelic series), the binding signal (NKX2-6 [2]) was 9.52 upbm affinity estimate (log intensity, higher = more binding, comparable within an allelic series) and the binding signal (PROP1 [3]) was 6.74 upbm affinity estimate (log intensity, higher = more binding, comparable within an allelic series). For the same sequence, the binding signal (PROP1 [4]) was 6.79 upbm affinity estimate (log intensity, higher = more binding, comparable within an allelic series), the binding signal (PROP1 [5]) was 6.63 upbm affinity estimate (log intensity, higher = more binding, comparable within an allelic series) and the binding signal (NKX3-2 [6]) was 10.6 upbm affinity estimate (log intensity, higher = more binding, comparable within an allelic series). For the same sequence, the binding signal (NKX2-5 [7]) was 8.91 upbm affinity estimate (log intensity, higher = more binding, comparable within an allelic series) and the binding signal (NKX3-2 [8]) was 10.6 upbm affinity estimate (log intensity, higher = more binding, comparable within an allelic series).
CACACTTA was tested, and the binding signal (NKX2-5 [1]) was 12.5 upbm affinity estimate (log intensity, higher = more binding, comparable within an allelic series), the binding signal (NKX2-6 [2]) was 11.7 upbm affinity estimate (log intensity, higher = more binding, comparable within an allelic series) and the binding signal (NKX2-6 [9]) was 13.5 upbm affinity estimate (log intensity, higher = more binding, comparable within an allelic series). For the same sequence, the binding signal (NKX2-6 [10]) was 10.9 upbm affinity estimate (log intensity, higher = more binding, comparable within an allelic series), the binding signal (NKX3-2 [6]) was 12.6 upbm affinity estimate (log intensity, higher = more binding, comparable within an allelic series) and the binding signal (NKX2-5 [7]) was 12.4 upbm affinity estimate (log intensity, higher = more binding, comparable within an allelic series). For the same sequence, the binding signal (NKX3-2 [8]) was 12.7 upbm affinity estimate (log intensity, higher = more binding, comparable within an allelic series).
ACACGTGT was tested, and the binding signal (NKX2-5 [1]) was 9.32 upbm affinity estimate (log intensity, higher = more binding, comparable within an allelic series), the binding signal (ALX1 [11]) was 6.61 upbm affinity estimate (log intensity, higher = more binding, comparable within an allelic series) and the binding signal (ALX1 [12]) was 6.61 upbm affinity estimate (log intensity, higher = more binding, comparable within an allelic series). For the same sequence, the binding signal (ALX1 [13]) was 6.65 upbm affinity estimate (log intensity, higher = more binding, comparable within an allelic series) and the binding signal (NKX2-5 [7]) was 9.25 upbm affinity estimate (log intensity, higher = more binding, comparable within an allelic series).
In the case of ACACTTAG, the binding signal (NKX2-5 [1]) is reported as 12.6 upbm affinity estimate (log intensity, higher = more binding, comparable within an allelic series), the binding signal (NKX2-6 [2]) is reported as 11.7 upbm affinity estimate (log intensity, higher = more binding, comparable within an allelic series) and the binding signal (NKX2-6 [9]) is reported as 13.5 upbm affinity estimate (log intensity, higher = more binding, comparable within an allelic series). The binding signal (NKX2-6 [10]) was 11 upbm affinity estimate (log intensity, higher = more binding, comparable within an allelic series), the binding signal (NKX3-2 [6]) was 12.8 upbm affinity estimate (log intensity, higher = more binding, comparable within an allelic series) and the binding signal (NKX2-5 [7]) was 12.5 upbm affinity estimate (log intensity, higher = more binding, comparable within an allelic series). For the same sequence, the binding signal (NKX3-2 [8]) was 12.8 upbm affinity estimate (log intensity, higher = more binding, comparable within an allelic series).
In the case of ACCGGAGC, the binding signal (NKX2-5 [1]) is reported as 8.8 upbm affinity estimate (log intensity, higher = more binding, comparable within an allelic series) and the binding signal (NKX2-5 [7]) is reported as 8.81 upbm affinity estimate (log intensity, higher = more binding, comparable within an allelic series).
In the case of GGCTATTA, the binding signal (NKX2-5 [1]) is reported as 10.7 upbm affinity estimate (log intensity, higher = more binding, comparable within an allelic series) and the binding signal (NKX2-5 [7]) is reported as 10.6 upbm affinity estimate (log intensity, higher = more binding, comparable within an allelic series).
For CCAACGCA, the binding signal (NKX2-5 [1]) was 8.88 upbm affinity estimate (log intensity, higher = more binding, comparable within an allelic series) and the binding signal (NKX2-5 [7]) was 8.96 upbm affinity estimate (log intensity, higher = more binding, comparable within an allelic series).
In the case of GGCTCTTA, the binding signal (NKX2-5 [1]) is reported as 11.7 upbm affinity estimate (log intensity, higher = more binding, comparable within an allelic series) and the binding signal (NKX2-5 [7]) is reported as 11.6 upbm affinity estimate (log intensity, higher = more binding, comparable within an allelic series).
TGCGCGCA was tested, and the binding signal (NKX2-5 [1]) was 9.19 upbm affinity estimate (log intensity, higher = more binding, comparable within an allelic series) and the binding signal (NKX2-5 [7]) was 9.1 upbm affinity estimate (log intensity, higher = more binding, comparable within an allelic series).
In the case of AACGTGGG, the binding signal (NKX2-5 [1]) is reported as 8.65 upbm affinity estimate (log intensity, higher = more binding, comparable within an allelic series) and the binding signal (NKX2-5 [7]) is reported as 8.69 upbm affinity estimate (log intensity, higher = more binding, comparable within an allelic series).
With CCGTCCCG the binding signal (NKX2-5 [1]) was 8.71 upbm affinity estimate (log intensity, higher = more binding, comparable within an allelic series) and the binding signal (NKX2-5 [7]) was 8.66 upbm affinity estimate (log intensity, higher = more binding, comparable within an allelic series).
With CGGCGAAC the binding signal (NKX2-5 [1]) was 8.65 upbm affinity estimate (log intensity, higher = more binding, comparable within an allelic series) and the binding signal (NKX2-5 [7]) was 8.62 upbm affinity estimate (log intensity, higher = more binding, comparable within an allelic series).
With CACAAGAG the binding signal (NKX2-5 [1]) was 11.1 upbm affinity estimate (log intensity, higher = more binding, comparable within an allelic series) and the binding signal (NKX2-5 [7]) was 11 upbm affinity estimate (log intensity, higher = more binding, comparable within an allelic series).
ATACTCCA was tested, and the binding signal (NKX2-5 [1]) was 10.6 upbm affinity estimate (log intensity, higher = more binding, comparable within an allelic series) and the binding signal (NKX2-5 [7]) was 10.4 upbm affinity estimate (log intensity, higher = more binding, comparable within an allelic series).
For CACAGCCG, the binding signal (NKX2-5 [1]) was 8.68 upbm affinity estimate (log intensity, higher = more binding, comparable within an allelic series) and the binding signal (NKX2-5 [7]) was 8.68 upbm affinity estimate (log intensity, higher = more binding, comparable within an allelic series).
In the case of CGGTTTGC, the binding signal (NKX2-5 [1]) is reported as 8.63 upbm affinity estimate (log intensity, higher = more binding, comparable within an allelic series) and the binding signal (NKX2-5 [7]) is reported as 8.59 upbm affinity estimate (log intensity, higher = more binding, comparable within an allelic series).
For AGCACTAG, the binding signal (NKX2-5 [1]) was 10.6 upbm affinity estimate (log intensity, higher = more binding, comparable within an allelic series) and the binding signal (NKX2-5 [7]) was 10.6 upbm affinity estimate (log intensity, higher = more binding, comparable within an allelic series).
With AAGTAGGG the binding signal (NKX2-5 [1]) was 10.9 upbm affinity estimate (log intensity, higher = more binding, comparable within an allelic series) and the binding signal (NKX2-5 [7]) was 10.9 upbm affinity estimate (log intensity, higher = more binding, comparable within an allelic series).
For GCCGACCC, the binding signal (NKX2-5 [1]) was 8.84 upbm affinity estimate (log intensity, higher = more binding, comparable within an allelic series) and the binding signal (NKX2-5 [7]) was 8.81 upbm affinity estimate (log intensity, higher = more binding, comparable within an allelic series).
